# BAZ2B inh – qHTS Assay for Inhibitors of BAZ2B. Bromodomain adjacent to zinc finger domain protein 2B (Homo sapiens), Q9UIF8. AlphaScreen BAZ2B-H3K14Ac peptide displacement. Potency, µM (top dose mostly 114 µM), for the others: at the top dose activity change, negative = inhibition, hits mostly inhibitors. hit rate 4.4% among 360,000; also: % is scaled to controls: 0 for no effect and ±100 for the full control effect; nearly all actives have a fitted effect of over 60% in size
#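 Inhibition is scored as reduced AlphaScreen emission. The BAZ2B/b-H3(5-23)K14Ac complex (50 nM each) in PBS pH 7.4, 0.01% Tween-20 meets compound (up to 110 uM) for 30 min at RT before bead addition.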
# JMJD2A Tudor inh – qHTS Assay for Inhibitors of JMJD2A-Tudor Domain. hit rate 4.4% among 390,000. AID 504339, 2011. Lysine-specific demethylase 4A (Homo sapiens), O75164. Potency, µM (top dose mostly 114 µM), for the others: top-dose activity change, negative = inhibition, hits mostly inhibitors. AlphaScreen JMJD2A-Tudor / H3K4me3 peptide binding; also: % is scaled to controls: 0 for no effect and ±100 for the full control effect; nearly all actives have a fitted effect of over 50% in size
# L3MBTL1 inh – qHTS Assay for the Inhibitors of L3MBTL1; Potency, µM (series often up to 57.1 µM), without a hit: at the top dose activity, negative = inhibition, actives largely listed as inhibitors; AlphaScreen L3MBTL1–H3K9me1 peptide binding; AID 485360, 2010; hit rate 0.66% among 230,000; also: % is scaled to controls: 0 for no effect and ±100 for the full control effect; nearly all actives have a fitted effect of over 60% in size
#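 AlphaScreen proximity signal between nickel-chelate acceptor and streptavidin donor beads (final 10 ug/mL) reports binding of 50 nM L3MBTL1 to 75 nM biotin-H3 K9me1 peptide; complex incubated with compounds 30 min at room temperature; cefsulodin titration as control.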
# G9a block – qHTS Assay for Inhibitors of Histone Lysine Methyltransferase G9a; AID 504332, 2011; hit rate 8.8% among 350,000; G9a H3K9 monomethylation, AlphaScreen, 2 h; Potency, µM (highest dose often 102 µM), for inactives: top-dose activity, negative = inhibition, most hits filed as inhibitors; also: % is scaled to controls: 0 for no effect and ±100 for the full control effect; nearly all actives have a fitted effect of over 75% in size
#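 Chemiluminescent proximity detection of H3K9 monomethylation, read after 10 min bead incubation in the dark. Reaction: 20 nM G9a, 500 nM biotin-H3K9 peptide, 20 uM SAM cofactor, 2 h, room temperature, following 15 min enzyme-compound preincubation.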
# HP1b binding inh – HTS for Inhibitors of HP1-beta Chromodomain Interactions with Methylated Histone Tails | AlphaScreen HP1-beta / biotin-H3K9me3 peptide binding | Potency, µM (top dose mostly 114 µM), for inactives: top-dose activity change, negative = inhibition, actives largely listed as inhibitors | hit rate 0.56% among 390,000 | AID 540317, 2011; also: nearly all actives have a fitted effect of over 70% in size
#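 AlphaScreen: HP1-beta (50 nM) preformed 30 min with biotin-H3(1-18)K9me3 peptide (50 nM) in PBS pH 7.4, 0.01% Tween-20. Compound added for 30 min at RT, then streptavidin donor/nickel chelate acceptor beads (10 ug/mL) for 30 min.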
# An asterisk follows results filed as active; ? = inconclusive; . = no result shown; ! = not active in a repeat; [ ] = another dose, or the depositor's remark. This is a sample that favours compounds with a hit; in the whole collection about 11% have one here. Calls follow the shape of the dose curve; as a rule, active = well fitted inhibition curve with a large enough effect; inconclusive = small, poorly fitted or top-dose-only effect; inactive = no such curve, though single readings can be large or run the other way. Potency is read from the fitted curve at half-maximal effect.
SMILES,BAZ2B inh,JMJD2A Tudor inh,L3MBTL1 inh,G9a block,HP1b binding inh
O=C(NCc1ccc(Cl)cc1)C(=O)NCC(c1ccc2c(c1)OCO2)N1CCOCC1 (stereo not drawn),1%,-15%,.,-1%[59 µM],17%[57 µM]
CN(C)S(=O)(=O)c1ccc(NC(=O)Cc2ccc(S(=O)(=O)N3CCOCC3)s2)cc1,?,-29%,?,56µM*,17%
Cc1ccc(-c2nnc(Nc3ccc(Cl)cc3)c3ccccc23)cc1S(=O)(=O)N1CCOCC1,4%,-23%,.,-28%[59 µM],18%
CCCN1CCN(S(=O)(=O)c2ccc(-c3cc(C)no3)s2)CC1,-19%,-6%,.,?,51%
COc1ccc(C(=O)c2c(N)c(C(=O)Nc3cccc(OC)c3)c3ccccn23)cc1,0%,-22%,.,28µM*,6%
CC(C)CN(C(=O)COC(=O)CSc1ccccc1)c1c(N)n(Cc2ccccc2)c(=O)[nH]c1=O,12%,-12%,2%,-22%,10%
COc1ccc(C2=Nn3c(C)nnc3SC2)cc1,?,65%,.,45µM*,99%
CCOC(=O)Cn1c(=O)n(C2CCCCC2)c2nc(-c3ccc(C(C)C)cc3)nc(C(N)=O)c21,1%,-17%,.,-2%[59 µM],16%[57 µM]
O=S(=O)(Nc1nc2ccccc2nc1Nc1ccccc1Br)c1ccccc1,2%,-7%,.,2%[59 µM],43%
COc1ccccc1OCCCSc1nc(-c2ccc(C(C)(C)C)cc2)nc2cc(=O)[nH]n12,?,50µM*,.,-2%[59 µM],2.2µM*
Cc1ccc(C(=O)CC(C(=O)O)c2cn(CCC#N)c3ccccc23)cc1 (stereo not drawn),3%,50µM*,2%,?,?
O=C(NCCN1CCCCCC1)c1ccc(CS(=O)(=O)c2ccc(Br)cc2)o1,5%,?,18%,?,18%
CCN(CC)c1cc2nonc2c2nonc12,51%,23%,19%,9%[59 µM],48%
Cc1cc2c(s1)c1cnn(Cc3ccc(C(F)(F)F)cc3)c(=O)c1n2C,.,-7%,.,.,.
O=C(Nc1nccs1)c1ccc(COc2c(F)c(F)cc(F)c2F)cc1,-1%,1%,.,22%[0.501 µM],59%
COc1cc2c(cc1OC)CN(CC(=O)NC(=O)NCc1ccccc1)CC2,-15%,-17%,7%,56µM*,34%
c1cc2c(cn1)cnc1cscc12,-1%,10%,-1%,79µM*,32%
O=C1c2c(O)cc(O)cc2O[C@H](c2ccc(O)c(O)c2)[C@H]1O,?,-14%,.,10µM*,19%
Cc1ccc(C)c(OCCC(=O)Nc2ccccc2C(=O)NC2CC2)c1,.,-3%,6%,.,28%[57 µM]
Cc1ccsc1/C=N/N1CCOCC1,-18%,-21%,-6%,-2%,2%
O=C(NCc1ccc(F)cc1)c1ccc(CS(=O)Cc2ccc(Cl)cc2)o1 (stereo not drawn),-37%,-3%,.,-26%[59 µM],38%
CCc1ccc(Nc2n[n+](-c3ccccc3)c(-c3c(Cl)cccc3Cl)s2)cc1,8.9µM*,16µM*,?,14µM*,-5%
CCOC(=O)c1ccc(S(=O)(=O)NCCN(CC)CC)cc1,-18%,-8%,-4%,?,11%
Cn1c(=O)c(=O)n(C)c2cc(N3CCOCC3)c(NS(=O)(=O)c3ccc(Br)cc3)cc21,?,?,.,35µM*,-4%
COc1ccc2c(c1)CCc1c(C(=O)Nc3c(C)nn(Cc4ccc(C)cc4)c3C)noc1-2,-29%,1%,.,-32%[59 µM],3%
SMILES,BAZ2B inh,JMJD2A Tudor inh,L3MBTL1 inh,G9a block,HP1b binding inh
CCc1sc(C(=O)Nc2nc(-c3ccccn3)cs2)cc1C,.,79µM*,?,.,-7%
O=S1(=O)C2CC3C=CC2(O3)C(O)C(Cc2ccccc2)N1Cc1cccc(F)c1 (stereo not drawn),.,-5%,.,.,25%
Cc1cc(C)cc(N(CC(=O)Nc2c(C)cc(C)cc2C)S(=O)(=O)c2c(C)nn(C)c2C)c1,-3%,-20%,.,-3%[59 µM],-1%
CC(C)S(=O)(=O)c1oc(-c2cccs2)nc1S(=O)(=O)c1ccc(F)cc1,-9%,-24%,.,?,25%
CC(C)NC(=S)N/N=C/c1ccc(N2CCOCC2)cc1,-30%,-18%,-1%,15%[59 µM],26%
Cc1nc2c(ccc3nc(NC(=O)c4ccc5c(c4)OCCO5)sc32)s1,-37%,?,-5%,28µM*,30%
O=C(c1nc2n(n1)C(c1ccc(Cl)cc1)C=C(c1ccccc1)N2)N1CCOCC1 (stereo not drawn),-33%,-24%,1%,3.5µM*,14%
Cc1[nH]n(-c2ncc(-c3ccccc3)s2)c(=O)c1C(c1ccc(Cl)cc1)C(C#N)C#N (stereo not drawn),40µM*,40µM*,-17%,?,?
COc1ccc(CN(C(=O)CCC(=O)Nc2cc(C)on2)C(C(=O)NC(C)(C)C)c2cccc(OC)c2OC)cc1 (stereo not drawn),?,-13%,.,-13%,-5%
CCC12CN3CC(C)(CN(C1)C3c1ccccc1C)C2=O (stereo not drawn),2%,-11%,.,-3%[59 µM],14%
Cc1csc(NC(=O)CSc2ccc([N+](=O)[O-])cn2)n1,-31%,-27%,.,50µM*,31%
CCc1cccc(CC)c1NC(=O)CN1CCc2cc(OC)c(OC)cc2C1,50µM*,.,.,71µM*,.
Cc1ccc(C)c(OCC(=O)Nc2ccc(S(=O)(=O)Nc3onc(C)c3C)cc2)c1,-23%,-6%,.,-28%[59 µM],17%
Clc1ccc(OCCOCCNCc2ccccc2)cc1Cl,?,25µM*,-10%,.,-14%
CC1CCN(S(=O)(=O)c2ccc3c(ccn3CCC(=O)NCc3ccccc3F)c2)CC1,-18%,-11%,.,-3%[59 µM],21%
Nc1nc(N)c(S(=O)(=O)c2ccccc2)c(Nc2ccc(Br)cc2)n1,?,-28%,.,-1%[59 µM],7%
Cc1cc(Nc2ccccc2)c2c([N+](=O)[O-])ccc(C)c2n1,28µM*,50µM*,16µM*,11µM*,?
O=[N+]([O-])c1cc(Cl)cc(/C=N/NC(=S)Nc2ccc(S(=O)(=O)N3CCOCC3)cc2)c1O,2.8µM*,-35%[11.4 µM],3.5µM*,16µM*,22µM*
COc1ccc(-c2ccc(SCC(=O)c3cccs3)nn2)cc1OC,-23%,-14%,-2%,50µM*,5%
Fc1ccc(C(OCCCc2cnc[nH]2)c2ccc(F)cc2)cc1,.,.,.,45µM*!,.
CCOc1ccc(OCC)c(NC(=O)Cn2ncc3c4ccccc4n(Cc4ccccc4)c3c2=O)c1,-2%,-13%,.,10%[59 µM],21%
COc1c(/C=N/Nc2ccc(C(=O)O)cc2)c(CCN(C)C(C)=O)cc2c1OCO2,-15%,3%,0%,45µM*,44%
CSc1nnc(-c2sc3cc(C(F)(F)F)cnc3c2-c2ccccn2)n1C,11%,-17%[57.1 µM],.,3%[59 µM],35%
Cc1nn(CCC(=O)NCc2ccc(Cl)cc2)c(=O)c2nn(-c3ccccc3)c(C)c12,-6%,-4%,.,-27%[59 µM],14%
Cc1ccc2nc(SCC(=O)N(CC(C)C)c3c(N)n(Cc4ccccc4)c(=O)[nH]c3=O)[nH]c2c1,-12%,-4%,-7%,-23%,39%

# High-throughput results deposited in PubChem BioAssay by National Center for Advancing Translational Sciences (NCATS).
